According to the supplement of paper PMC10849652:
About 7,900 targets were measured; listed, in parts, are those with a hit and a random draw of the rest. About 0.6% of all pairs of compound and target were hits.

Legend:
Assay in all cases: log2 fold change, soluble protein after heating vs DMSO (PISA); higher = thermal stabilisation; K562 cells, 10 uM, 30 min; active = over 0.2 and 3.5 SD of the protein, either way, in both replicates (recomputed)
[1] = compound: CC1=C(C=C(C=C1)NC(=O)C2=CC(=CC=C2)C(C)(C)C#N)NC3=CC4=C(C=C3)N=CN(C4=O)C
Method in brief: (§1)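 K562 cells at 2×10^6 cells/mL were treated with 10 μM compound for 30 min. Aliquots were heated for 3 min across 48°C-58°C, pooled, and extracted in PBS with 0.5% NP-40 at 4°C; soluble protein was the supernatant after 21,000xg for 90 min. Soluble protein was quantified by TMTpro 16plex LC-MS/MS with channel sums equalised, and reported as log2 fold change in thermal stability against DMSO controls, with values from duplicates.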

[2] = compound: CC1=NC(=CC=C1)C2=C(N=C(N2)C(C)(C)C)C3=CC4=NC=CN=C4C=C3
Method in brief: as §1

vemurafenib = compound: CCCS(=O)(=O)Nc1ccc(F)c(C(=O)c2c[nH]c3ncc(-c4ccc(Cl)cc4)cc23)c1F [vemurafenib]
Method in brief: as §1

[3] = compound: CCCc1cc(C)[nH]c(=O)c1CNC(=O)c1cc(-c2ccnc(N3CCN(C)CC3)c2)cc2c1cnn2C(C)C
Method in brief: as §1

givinostat = compound: CCN(CC)Cc1ccc2cc(COC(=O)Nc3ccc(C(=O)NO)cc3)ccc2c1 [givinostat]
Method in brief: as §1

[4] = compound: CC[C@@H]1C(=O)N(C)c2cnc(Nc3ccc(C(=O)NC4CCN(C)CC4)cc3OC)nc2N1C1CCCC1
Method in brief: as §1

[5] = compound: CC[C@H](C)N1C=C(C2=C(C=C(C=C21)C3=CN=C(C=C3)N4CCNCC4)C(=O)NCC5=C(C=C(NC5=O)C)C)C
Method in brief: as §1

[6] = compound: CCn1c(C(=O)N(C2CC2)C2CC2)cc2c3c(ncn3C)c(Nc3cc(C)n(C)n3)nc21
Method in brief: as §1

[7] = compound: CCn1cc(-c2ccnc3[nH]c(-c4cccc(CN(C)C)c4)cc23)c(-c2ccc(NC(=O)N(C)C)cc2)n1
Method in brief: as §1

[8] = compound: CN(C)CC(=O)Nc1ccc2[nH]c(=O)c3ccccc3c2c1
Method in brief: as §1

[9] = compound: CN1CCC(CNc2ccc3ncc(-c4cccc(OC(F)(F)F)c4)n3n2)CC1
Method in brief: as §1

barasertib = compound: CCN(CCCOc1ccc2c(Nc3cc(CC(=O)Nc4cccc(F)c4)[nH]n3)ncnc2c1)CCOP(=O)(O)O [barasertib]
Method in brief: as §1

rosiglitazone = compound: CN(CCOC1=CC=C(C=C1)C[C@H]2C(=O)NC(=O)S2)C3=CC=CC=N3 (racemic) [rosiglitazone]
Method in brief: as §1

[10] = compound: CC1=C(C=C(C=C1)NC(=O)C2=CC(=CC=C2)N(C)C)NC(=O)C3=CC=C(C=C3)O
Method in brief: as §1

[11] = compound: CC1=CC=C(C=C1)SC2=C3C=C(SC3=CN=C2)C(=O)N
Method in brief: as §1

[12] = compound: CCCS(=O)(=O)Nc1ccc(F)c(C(=O)c2c[nH]c3ncc(Cl)cc23)c1F
Method in brief: as §1

volasertib = compound: CC[C@@H]1C(=O)N(C)c2cnc(Nc3ccc(C(=O)N[C@H]4CC[C@H](N5CCN(CC6CC6)CC5)CC4)cc3OC)nc2N1C(C)C [volasertib]
Method in brief: as §1

Nexturastat A = compound: CCCCN(Cc1ccc(C(=O)NO)cc1)C(=O)Nc1ccccc1 [Nexturastat A]
Method in brief: as §1

epoxomicin = compound: CC[C@H](C)[C@@H](C(=O)N[C@@H]([C@@H](C)O)C(=O)N[C@@H](CC(C)C)C(=O)[C@]1(CO1)C)NC(=O)[C@H]([C@@H](C)CC)N(C)C(=O)C [epoxomicin]
Method in brief: as §1

[13] = compound: CN1C2=C(C3=C1C(=O)N(N=C3)CC4=CC(=CC=C4)N)SC(=C2)S(=O)C
Method in brief: as §1

Measured: log2 fold change

MITF (UniProt O75030)
Chain of UniProt O75030 (O75030 whole entry, looked up): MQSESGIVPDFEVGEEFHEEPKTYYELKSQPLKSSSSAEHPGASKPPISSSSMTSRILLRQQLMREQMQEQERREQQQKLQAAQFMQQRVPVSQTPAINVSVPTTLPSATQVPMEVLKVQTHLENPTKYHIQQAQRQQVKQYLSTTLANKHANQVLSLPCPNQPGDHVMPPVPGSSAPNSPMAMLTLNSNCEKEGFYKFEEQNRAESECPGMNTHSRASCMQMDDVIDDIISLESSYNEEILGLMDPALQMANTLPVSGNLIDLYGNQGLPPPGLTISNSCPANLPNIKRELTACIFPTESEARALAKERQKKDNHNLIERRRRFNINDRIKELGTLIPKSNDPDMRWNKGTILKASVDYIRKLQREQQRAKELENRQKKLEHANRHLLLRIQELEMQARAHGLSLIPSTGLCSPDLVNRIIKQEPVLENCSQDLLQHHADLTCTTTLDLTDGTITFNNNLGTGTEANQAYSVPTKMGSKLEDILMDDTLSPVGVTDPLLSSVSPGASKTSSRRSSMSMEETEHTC
inactive: [1] 0.005 | [2] 0.107 | vemurafenib 0.016 | [3] -0.281 | givinostat -0.002 | [4] 0.014 | [5] 0.02 | [6] -0.051 | [7] 0.044 | [8] -0.231 | [9] -0.046

NIPSNAP2 (UniProt C9J7B1)
inactive: [1] 0.067 | [3] -0.182 | barasertib 0.01 | rosiglitazone -0.065

OVCA2 (UniProt Q8WZ82)
inactive: [10] -0.132 | [11] 0.013 | [2] 0.086 | [12] -0.048 | [3] -0.305 | barasertib 0.06 | [4] -0.352 | volasertib -0.47 | [5] 0.083 | [7] 0.086 | rosiglitazone -0.033 | [9] -0.116

NAGPA (UniProt Q9UK23)
Chain of UniProt Q9UK23 (Q9UK23 whole entry, looked up): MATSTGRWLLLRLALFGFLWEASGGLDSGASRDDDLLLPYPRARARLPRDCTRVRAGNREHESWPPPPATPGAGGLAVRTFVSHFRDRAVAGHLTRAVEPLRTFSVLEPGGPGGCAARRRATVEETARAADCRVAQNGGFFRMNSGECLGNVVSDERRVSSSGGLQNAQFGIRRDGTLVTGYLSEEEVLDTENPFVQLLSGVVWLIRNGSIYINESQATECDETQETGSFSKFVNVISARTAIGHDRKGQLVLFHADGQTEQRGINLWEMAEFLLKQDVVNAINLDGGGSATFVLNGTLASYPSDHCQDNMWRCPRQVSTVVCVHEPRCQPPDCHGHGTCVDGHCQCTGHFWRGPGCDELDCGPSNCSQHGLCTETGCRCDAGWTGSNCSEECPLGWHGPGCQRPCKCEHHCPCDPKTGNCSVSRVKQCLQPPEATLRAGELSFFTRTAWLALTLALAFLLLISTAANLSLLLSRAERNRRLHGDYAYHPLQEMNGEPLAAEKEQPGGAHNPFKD
active: volasertib 0.555
inactive: [1] -0.028 | [11] -0.004 | [2] 0.054 | Nexturastat A -0.131 | [12] -0.067 | [3] -0.066 | givinostat 0.002 | barasertib -0.133 | [4] 0.213 | [5] -0.065 | epoxomicin 0.071 | [6] -0.022 | [7] 0.084 | rosiglitazone -0.061 | [13] -0.084 | [9] -0.083

MSANTD2 (UniProt Q6P1R3)
Chain of UniProt Q6P1R3 (Q6P1R3 whole entry, looked up): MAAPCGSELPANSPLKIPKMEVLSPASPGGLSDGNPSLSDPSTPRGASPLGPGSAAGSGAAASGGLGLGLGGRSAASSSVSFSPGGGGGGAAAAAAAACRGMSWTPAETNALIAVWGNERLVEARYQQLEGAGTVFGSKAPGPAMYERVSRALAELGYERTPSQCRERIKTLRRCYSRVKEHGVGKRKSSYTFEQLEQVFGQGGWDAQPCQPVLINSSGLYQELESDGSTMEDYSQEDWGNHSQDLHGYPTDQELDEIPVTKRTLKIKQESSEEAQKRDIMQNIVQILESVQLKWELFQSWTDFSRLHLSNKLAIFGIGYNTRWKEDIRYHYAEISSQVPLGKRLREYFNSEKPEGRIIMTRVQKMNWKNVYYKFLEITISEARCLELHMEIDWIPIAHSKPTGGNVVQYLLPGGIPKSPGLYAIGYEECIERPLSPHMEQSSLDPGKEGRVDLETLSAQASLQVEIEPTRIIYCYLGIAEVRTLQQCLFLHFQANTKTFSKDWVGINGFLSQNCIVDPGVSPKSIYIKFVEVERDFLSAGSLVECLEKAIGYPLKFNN
inactive: [1] -0.024 | Nexturastat A 0.239 | vemurafenib -0.062 | [4] -0.071 | epoxomicin -0.273 | [8] 0.004 | [13] 0.13

OSBPL2 (UniProt Q9H1P3)
inactive: [11] -0.203 | [12] 0 | [3] -0.264 | volasertib 0.025

NDUFA7 (UniProt M0R0N0)
inactive: [1] -0.011 | vemurafenib -0.195 | givinostat 0.104 | barasertib 0.052 | [6] -0.017 | [8] -0.092 | rosiglitazone 0.081

NOLC1 isoform 3 (UniProt Q14978)
inactive: givinostat -0.02 | [6] -0.275

MLH1 (UniProt P40692)
active: [3] 0.584
inactive: [11] 0.023 | Nexturastat A -0.014 | [12] 0.276 | barasertib 0.11 | volasertib -0.385 | epoxomicin 0.11 | [7] 0.073 | rosiglitazone 0.264 | [13] 0.268 | [9] 0.112

MYH16 (UniProt Q9H6N6)
Chain of UniProt Q9H6N6 (Q9H6N6 whole entry, looked up): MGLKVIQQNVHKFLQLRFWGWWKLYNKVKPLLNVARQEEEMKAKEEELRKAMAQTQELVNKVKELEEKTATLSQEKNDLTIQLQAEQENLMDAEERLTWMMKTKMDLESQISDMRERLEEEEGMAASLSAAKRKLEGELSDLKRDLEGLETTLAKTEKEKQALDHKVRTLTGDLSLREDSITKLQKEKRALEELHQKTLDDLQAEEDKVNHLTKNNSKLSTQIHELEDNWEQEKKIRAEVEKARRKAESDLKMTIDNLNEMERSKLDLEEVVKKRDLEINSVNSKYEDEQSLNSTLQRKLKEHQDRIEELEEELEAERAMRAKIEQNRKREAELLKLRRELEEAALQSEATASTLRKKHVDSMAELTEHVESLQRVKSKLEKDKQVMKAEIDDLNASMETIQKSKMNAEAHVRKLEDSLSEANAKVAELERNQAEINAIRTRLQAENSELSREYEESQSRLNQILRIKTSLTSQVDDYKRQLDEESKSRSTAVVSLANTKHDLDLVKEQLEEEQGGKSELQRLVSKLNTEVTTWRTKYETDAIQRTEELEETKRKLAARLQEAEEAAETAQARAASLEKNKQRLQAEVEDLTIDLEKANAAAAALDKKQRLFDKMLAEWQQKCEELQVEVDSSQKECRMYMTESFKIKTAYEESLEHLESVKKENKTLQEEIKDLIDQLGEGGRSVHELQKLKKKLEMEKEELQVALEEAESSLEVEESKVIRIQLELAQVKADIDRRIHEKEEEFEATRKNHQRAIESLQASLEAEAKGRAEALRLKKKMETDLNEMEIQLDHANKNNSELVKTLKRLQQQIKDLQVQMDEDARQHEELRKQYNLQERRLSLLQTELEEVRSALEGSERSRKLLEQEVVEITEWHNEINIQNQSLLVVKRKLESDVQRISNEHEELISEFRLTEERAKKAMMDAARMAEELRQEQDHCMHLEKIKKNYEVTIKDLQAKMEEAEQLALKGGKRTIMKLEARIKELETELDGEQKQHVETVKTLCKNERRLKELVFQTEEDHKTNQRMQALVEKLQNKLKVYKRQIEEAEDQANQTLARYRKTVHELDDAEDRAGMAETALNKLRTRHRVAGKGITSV
active: [2] 0.724
inactive: [1] 0.484 | [11] 0.143 | vemurafenib 0.155 | [12] 0.216 | [3] 0.12 | givinostat -0.072 | barasertib -0.069 | volasertib 0.077 | [5] 0.156 | [6] 0.029 | [7] -0.067 | [8] 0.011 | rosiglitazone 0.065 | [9] 0.26

NA (UniProt J3KR12)
inactive: [10] 0.018 | [2] 0.073 | Nexturastat A -0.283 | [3] -0.046 | barasertib 0 | [5] -0.021 | epoxomicin 0.079 | rosiglitazone 0.148

NUDT6 (UniProt P53370)
inactive: [10] 0.049 | [11] 0.064 | [2] 0.075 | Nexturastat A -0.119 | vemurafenib 0.002 | [12] -0.037 | [3] -0.092 | givinostat -0.027 | [4] 0.177 | volasertib 0.041 | [5] -0.289 | epoxomicin 0.031 | [6] 0.016 | [8] -0.055 | [13] -0.132

NPC1L1 (UniProt Q9UHC9)
Chain of UniProt Q9UHC9 (Q9UHC9 whole entry, looked up): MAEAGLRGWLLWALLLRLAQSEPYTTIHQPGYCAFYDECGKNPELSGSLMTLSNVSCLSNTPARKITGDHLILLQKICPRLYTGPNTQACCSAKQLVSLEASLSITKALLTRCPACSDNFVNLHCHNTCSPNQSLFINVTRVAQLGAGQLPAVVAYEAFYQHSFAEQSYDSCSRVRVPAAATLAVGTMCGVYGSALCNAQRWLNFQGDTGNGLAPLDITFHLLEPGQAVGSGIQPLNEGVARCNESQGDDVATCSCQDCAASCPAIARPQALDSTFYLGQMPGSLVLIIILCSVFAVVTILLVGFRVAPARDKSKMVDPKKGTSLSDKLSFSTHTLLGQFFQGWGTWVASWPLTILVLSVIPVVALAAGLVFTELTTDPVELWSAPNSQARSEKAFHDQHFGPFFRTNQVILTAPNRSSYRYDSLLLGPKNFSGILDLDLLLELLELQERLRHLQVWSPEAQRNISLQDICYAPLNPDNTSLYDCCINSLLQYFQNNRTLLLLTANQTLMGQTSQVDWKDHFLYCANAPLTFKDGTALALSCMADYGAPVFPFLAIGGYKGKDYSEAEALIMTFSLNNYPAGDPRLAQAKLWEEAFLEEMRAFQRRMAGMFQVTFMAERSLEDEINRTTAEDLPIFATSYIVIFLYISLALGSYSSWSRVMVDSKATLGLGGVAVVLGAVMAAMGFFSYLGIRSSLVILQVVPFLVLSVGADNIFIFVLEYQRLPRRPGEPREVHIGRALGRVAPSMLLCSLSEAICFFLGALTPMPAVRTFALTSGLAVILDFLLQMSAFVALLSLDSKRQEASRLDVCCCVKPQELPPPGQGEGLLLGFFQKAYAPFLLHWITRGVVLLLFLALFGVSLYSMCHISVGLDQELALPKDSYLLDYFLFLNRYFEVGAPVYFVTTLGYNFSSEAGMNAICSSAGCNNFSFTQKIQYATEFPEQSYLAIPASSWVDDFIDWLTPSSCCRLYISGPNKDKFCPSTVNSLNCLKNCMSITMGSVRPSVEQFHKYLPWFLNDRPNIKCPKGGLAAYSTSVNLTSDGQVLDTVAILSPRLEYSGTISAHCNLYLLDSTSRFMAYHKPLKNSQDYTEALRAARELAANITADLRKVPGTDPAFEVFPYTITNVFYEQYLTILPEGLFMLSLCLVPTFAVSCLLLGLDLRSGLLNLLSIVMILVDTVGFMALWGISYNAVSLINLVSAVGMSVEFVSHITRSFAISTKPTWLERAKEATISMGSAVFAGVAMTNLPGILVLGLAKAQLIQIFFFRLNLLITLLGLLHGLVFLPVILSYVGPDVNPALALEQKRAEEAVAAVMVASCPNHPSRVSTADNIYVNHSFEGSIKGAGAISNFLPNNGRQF
inactive: [1] -0.014 | [11] 0.152 | [2] 0.02 | vemurafenib -0.213 | [12] -0.109 | [3] 0.012 | barasertib -0.037 | [4] -0.029 | volasertib -0.016 | [5] 0.2 | [8] -0.016 | rosiglitazone 0.045 | [13] -0.081

MORC2 (UniProt Q9Y6X9)
Chain of UniProt Q9Y6X9 (Q9Y6X9 whole entry, looked up): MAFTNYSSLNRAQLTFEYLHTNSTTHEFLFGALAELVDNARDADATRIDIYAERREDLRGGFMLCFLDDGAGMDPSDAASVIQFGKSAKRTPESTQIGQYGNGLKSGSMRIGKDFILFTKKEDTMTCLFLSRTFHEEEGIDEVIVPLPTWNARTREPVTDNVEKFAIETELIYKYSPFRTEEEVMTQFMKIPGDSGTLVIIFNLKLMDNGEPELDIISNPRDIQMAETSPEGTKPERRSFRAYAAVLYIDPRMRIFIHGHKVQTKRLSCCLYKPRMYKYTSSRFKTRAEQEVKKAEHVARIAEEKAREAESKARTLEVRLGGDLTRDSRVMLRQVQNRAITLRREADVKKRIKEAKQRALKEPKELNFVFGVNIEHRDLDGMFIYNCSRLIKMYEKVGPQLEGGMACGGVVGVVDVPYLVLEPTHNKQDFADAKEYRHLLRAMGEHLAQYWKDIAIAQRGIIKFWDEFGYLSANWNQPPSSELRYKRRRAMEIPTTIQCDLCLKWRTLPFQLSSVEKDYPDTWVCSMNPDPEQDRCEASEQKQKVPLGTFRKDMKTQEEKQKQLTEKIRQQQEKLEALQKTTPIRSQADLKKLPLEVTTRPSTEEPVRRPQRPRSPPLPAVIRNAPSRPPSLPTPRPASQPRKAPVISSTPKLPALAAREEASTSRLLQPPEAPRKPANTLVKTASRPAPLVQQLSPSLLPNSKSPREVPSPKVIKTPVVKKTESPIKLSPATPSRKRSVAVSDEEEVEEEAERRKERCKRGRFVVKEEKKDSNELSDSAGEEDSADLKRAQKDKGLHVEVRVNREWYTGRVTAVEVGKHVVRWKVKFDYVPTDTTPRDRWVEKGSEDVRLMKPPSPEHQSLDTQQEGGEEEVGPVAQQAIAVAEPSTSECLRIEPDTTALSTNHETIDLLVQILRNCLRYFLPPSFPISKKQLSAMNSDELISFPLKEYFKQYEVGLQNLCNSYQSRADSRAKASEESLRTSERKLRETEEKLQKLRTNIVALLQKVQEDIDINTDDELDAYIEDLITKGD
active: volasertib -0.8
inactive: [11] -0.059 | [2] 0.047 | Nexturastat A -0.046 | [12] 0.208 | [3] 0.231 | givinostat 0.026 | barasertib -0.002 | epoxomicin 0.118 | [6] -0.347 | rosiglitazone 0.106
